# Fam108B inh – mouse Fam108B serine hydrolase inhibitors, primary screen, counter-screen for RBBP9 inhibitor project, biochemical, fluorescence polarization | AID 1947, 2009 | inhibition, % at 9.51 µM | hit rate 0.33% among 300,000 | recombinant Fam108B, FP-Rh probe fluorescence polarization;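 active = inhibition above the screen mean inhibition plus 3 SD, computed separately per campaign, cut at about 18% in these data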;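 note: inhibitors lower polarization as less probe binds the enzyme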
# PME-1 primary – PME-1 inhibitors via competitive probe labeling, primary screen, biochemical, fluorescence polarization, FP-Rh probe, HTS; recombinant PME-1; inhibition, % at 5.9 µM; hit rate 0.53% among 320,000; AID 2130, 2009;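 active = inhibition above the campaign mean of all compounds plus 3 SD, cut at about 26% in these data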;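 note: competitive labeling of PME-1 active site by serine hydrolase directed probe; 0% = PME-1 with DMSO and 100% = wells lacking PME-1 enzyme; inhibitors block probe labeling so polarization falls and inhibition rises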
# PAFAH2 inh – PAFAH2 enzyme inhibitors, primary screen, biochemical, fluorescence polarization, human; recombinant PAFAH2, FP-rhodamine activity probe; inhibition, % at 3.39 µM; hit rate 0.99% among 340,000; AID 492956, 2010;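 active = inhibition above the mean over all tested compounds plus 3 SD, cut at about 30% in these data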;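 note: inhibitors block probe labeling of enzyme so polarization drops; 0% = enzyme with DMSO and 100% = wells lacking PAFAH2 protein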
# pPAFAH FP inh – pPAFAH enzyme inhibitors, primary screen, biochemical, fluorescence polarization, human; Platelet-activating factor acetylhydrolase (Homo sapiens), Q13093; recombinant pPAFAH, FP-rhodamine probe fluorescence polarization; inhibition, % at 3.39 µM; hit rate 1.5% among 330,000;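 active = inhibition above the mean inhibition across the screen plus 3 SD, cut at about 25% in these data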;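 note: inhibitors block binding of the rhodamine activity-based probe so polarization drops; 0% = enzyme with DMSO and 100% = wells lacking pPAFAH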
# Target sequence (Q13093 whole entry, looked up): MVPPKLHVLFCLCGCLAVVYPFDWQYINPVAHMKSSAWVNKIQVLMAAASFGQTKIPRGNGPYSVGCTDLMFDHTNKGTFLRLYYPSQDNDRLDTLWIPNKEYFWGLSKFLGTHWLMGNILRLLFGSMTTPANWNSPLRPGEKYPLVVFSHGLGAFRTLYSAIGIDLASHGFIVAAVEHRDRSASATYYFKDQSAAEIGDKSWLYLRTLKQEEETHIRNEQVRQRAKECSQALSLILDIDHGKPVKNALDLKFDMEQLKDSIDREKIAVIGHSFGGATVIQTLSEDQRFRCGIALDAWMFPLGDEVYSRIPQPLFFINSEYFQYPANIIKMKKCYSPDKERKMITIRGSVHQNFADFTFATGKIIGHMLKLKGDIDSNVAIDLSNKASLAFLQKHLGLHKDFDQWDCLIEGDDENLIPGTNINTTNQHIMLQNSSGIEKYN
# PAFAH1B3 FP inh – PAFAH1B3 enzyme inhibitors, primary screen, biochemical, fluorescence polarization, human. Platelet-activating factor acetylhydrolase IB subunit alpha1 (Homo sapiens), Q15102. recombinant PAFAH1B3, FP-rhodamine probe. inhibition, % at 3.39 µM. hit rate 0.28% among 340,000;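 active = inhibition above the screen-wide average of all tested compounds plus 3 SD, cut at about 25% in these data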;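 note: 0% = enzyme with DMSO only and 100% = wells lacking PAFAH1B3 protein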
# PAFAH1B2 FP inh – PAFAH1B2 enzyme inhibitors, primary screen, biochemical, fluorescence polarization, human. Platelet-activating factor acetylhydrolase IB subunit alpha2 (Homo sapiens), P68402. recombinant PAFAH1B2, FP-rhodamine activity probe. inhibition, % at 3.39 µM. hit rate 1.2% among 340,000. AID 492953, 2010;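 active = inhibition above the mean of all tested compounds plus 3 SD, cut at about 24% in these data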;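 note: 0% = enzyme with DMSO and 100% = wells lacking PAFAH1B2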
# pPAFAH confirm – pPAFAH (PLA2G7) enzyme inhibitors, confirmation, biochemical, fluorescence polarization, human | shares compounds with pPAFAH FP inh | inhibition, % at 3.39 µM | recombinant pPAFAH, FP-Rh probe fluorescence polarization | hit rate 72% among 2,300 | AID 463230, 2010;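 active = mean inhibition of the triplicate above the hit cutoff set for the earlier primary screen, cut at about 25% in these data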;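 note: 0% = enzyme with DMSO and 100% = wells lacking pPAFAH enzyme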
# * marks the source's active call; other numbers are inactive results; x = no result shown. In the library only some 2.8% were active in any assay of this set; here they are far more common.
SMILES,Fam108B inh,PME-1 primary,PAFAH2 inh,pPAFAH FP inh,PAFAH1B3 FP inh,PAFAH1B2 FP inh,pPAFAH confirm
CCOc1ccc(S(=O)(=O)Nc2ccc3c(c2)OCO3)cc1,0,-6,8,3,5,-1,x
Cc1ccc(NC(=S)N(CCN(C)C)C(C)c2ccco2)cc1C (configuration not stated),-1,-1,8,38*,4,0,2
COCCNC(=O)C(=O)c1cc(C)n(-c2ccc([N+](=O)[O-])cc2)c1C,-1,2,1,36*,1,1,28*
COC(=O)/C(=C/Nc1ccc(O)cc1)[N+](=O)[O-],-3,16,-6,37*,5,5,2
O=C(CSCc1ccc(F)cc1)NCc1ccc2c(c1)OCO2,1,-4,2,12,-3,2,x
CCCCCCCCCCS(=O)(=O)N/N=C/c1ccc(O)cc1,-1,-3,3,38*,-5,3,44*
O=[N+]([O-])c1cc(C(F)(F)F)cc([N+](=O)[O-])c1NN=C1CCCCC1,7,6,7,35*,6,10,3
COc1cccc(C(CCc2cc(OC)c(OC)c(OC)c2)NC(C)=O)c1 (configuration not stated),x,x,-4,x,-1,-1,x
c1ccc(Nc2nc3ccccc3[nH]2)nc1,1,1,4,36*,6,3,-2
Cc1ccc(NC(=O)c2cc(C)n(-c3cccc(C)c3)c2C)cc1,-5,-3,-5,71*,5,0,77*
Cc1ccc(CNC(=O)COC(=O)c2cc(C)oc2C)cc1,x,4,10,1,8,7,x
CC(C)[C@]1(c2ccccc2)ON(c2ccccc2C(F)(F)F)C1=O,x,5,x,3,x,x,x
O=C(Nc1ccc(S(=O)(=O)N2CCOCC2)cc1)c1ccco1,1,-1,5,2,13,2,x
O=C(NNC(=S)Nc1ccc(Cl)c(Cl)c1)c1ccccn1,1,10,9,37*,15,20,51*
Cc1cccc(Nc2nc(-c3ccc(O)c(O)c3)cs2)n1,11,13,7,51*,21,2,28*
COc1cc(OC)c(C(=O)NC23CC4CC(CC(C4)C2)C3)cc1OC,-4,-8,1,6,8,8,x
CC(=O)c1ccc(N2CCN(C(=O)c3ccc(Cn4c(=S)[nH]c5ccc(N6CCOCC6)cc5c4=O)cc3)CC2)cc1,-1,-1,13,49*,12,5,23
O=C(Nc1nc(-c2ccco2)c(-c2ccco2)s1)c1c(F)cccc1Cl,x,-2,24,48*,8,0,16
Cc1ccc(/C=C/C(=O)c2ccccc(=O)c2O)c(C)c1,7,3,21,69*,4,-5,14
CC1=C(C(=O)Nc2ccc(C(=O)N3CCN(c4cccc(Cl)c4)CC3)cc2)SCCO1,-2,6,4,42*,0,0,24
Cn1cccc1CC(=O)NNC(=S)Nc1ccc(F)cc1,-2,-8,2,18,-3,13,x
O=C1CC(=O)N(Cc2ccco2)C(=O)N1,7,-6,26,37*,0,1,5

# Bioassay records as filed in PubChem.
